Compound activity deposited in PubChem BioAssay by National Center for Advancing Translational Sciences (NCATS).
HCV inhibitor: qHTS Assay for Inhibitors of Hepatitis C Virus (HCV) | Huh7.5.1 HCVcc-Cre infection, luciferase reporter, 44 h | Potency, µM (top dose mostly 41.8 µM), most hits filed as inhibitors | actives 3.4% (n = 340,000)
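Infectious HCVcc-Cre (~0.5 moi) was added to cells just after compound, with cells seeded 4 h earlier at 1,000 per well. Luciferase activity after 44 h culture reported infection; substrate was incubated 15 min at room temperature before reading.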
FMDV antiviral: High Throughput Screening for Foot and Mouth Disease Virus Antivirals. Potency, µM (doses to about 57.9 µM), actives largely listed as inhibitors. FMDV antiviral cell-based qHTS. actives 1.2% (n = 410,000); calls by dose curve; tested in HEK293T cells; further: read-out not given here; nearly all actives have a fitted effect of over 45% in size
VACV Venus inh: qHTS for Stage-Specific Inhibitors of Vaccinia Orthopoxvirus: Venus Reporter Primary qHTS. Vaccinia virus Venus reporter expression, fluorescence. Potency, µM (doses to about 36.5 µM), usual class: inhibitors. actives 0.46% (n = 330,000); calls by dose curve; tested in A549 cells; further: nearly all actives have a fitted effect of over 30% in size
Giardia FBPA inh-1: qHTS Assay for Inhibitors of Fructose-1,6-bisphosphate Aldolase from Giardia Lamblia; A8B2U2; Potency, µM (top dose mostly 59.6 µM), hits mostly inhibitors; actives 0.71% (n = 290,000); purified Giardia FBPA; AID 2451, 2010; further: nearly all actives have a fitted effect of over 55% in size
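40 nM FBPA preincubated 10 min at RT with compound (up to 57.5 uM final), then substrate plus GAPDH/TPI/NAD/arsenate coupling and diaphorase/resazurin added. Fluorescence read after 20 min at RT, 525/598 nm.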
HCMV inh: qHTS Assay for inhibitors of the human cytomegalovirus (HCMV) | HFF cells, HCMV-luciferase reporter, 72 h; active compounds read low | activity change, negative = inhibition, % at 57.5 µM | actives 4.5% (n = 410,000); in the data active means activity change below about -60%; inconclusive means no clear call, values can overlap the other calls; inactive means above about -39%
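Steps: HFFs plated, 16 h 37C; compounds added; HCMV-luciferase added to MOI 1 PFU/cell; 72 h 37C; OneGlo reagent, 5 min room temperature; luminescence read, normalized to controls.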
Vaccinia mCherry: qHTS for Stage-Specific Inhibitors of Vaccinia Orthopoxvirus: mCherry Reporter Primary qHTS; Vaccinia virus mCherry reporter infection, fluorescence; actives 0.63% (n = 310,000); Potency, µM (titrated, usually from 36.5 µM), usual class: inhibitors; AID 720579, 2013; calls by dose curve; tested in A549 cells; further: nearly all actives have a fitted effect of over 35% in size
Giardia growth: qHTS Assay for Inhibitors of Fructose-1,6-bisphosphate Aldolase from Giardia Lamblia: Giardia lamblia growth inhibition. Giardia lamblia trophozoite growth inhibition. shares compounds with Giardia FBPA inh-1. Potency, µM (highest dose often 57.5 µM), most hits filed as inhibitors. AID 2785, 2010. actives 5% (n = 1,500);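 further: trophozoites exposed to compound for 48 h at 37 °C; nearly all actives have a fitted effect of over 70% in size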
Mammal cell tox: qHTS Assay for Inhibitors of Fructose-1,6-bisphosphate Aldolase from Giardia Lamblia: Mammalian cellular toxicity; shares compounds with Giardia FBPA inh-1; mammalian cell viability counter-screen, qHTS; Potency, µM (titrated, usually from 57.5 µM), most hits filed as inhibitors; actives 4% (n = 1,500); AID 2786, 2010;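 further: Chinese hamster ovary cells used as mammalian cytotoxicity surrogate; viability measured as cellular ATP by luminescence; compound exposure lasted 48 h before reading; nearly all actives have a fitted effect of over 60% in size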
Giardia FBPA inh-2: qHTS Assay for Inhibitors of Fructose-1,6-bisphosphate Aldolase from Giardia Lamblia: Primary screen confirmation; actives 5% (n = 1,500); AID 2787, 2010; purified Giardia aldolase enzyme activity, qHTS; Potency, µM (highest dose often 57.5 µM), most hits filed as inhibitors; shares compounds with Giardia FBPA inh-1; further: nearly all actives have a fitted effect of over 45% in size
Rabbit aldolase: qHTS Assay for Inhibitors of Fructose-1,6-bisphosphate Aldolase from Giardia Lamblia: Rabbit FBPA Selectivity; shares compounds with Giardia FBPA inh-1; Rabbit muscle FBPA enzyme inhibition, selectivity counter-screen; Potency, µM (titrated, usually from 57.5 µM), hits mostly inhibitors; actives 4% (n = 1,500); AID 2794, 2010; further: nearly all actives have a fitted effect of over 60% in size
Target sequence (P00883 whole entry, looked up): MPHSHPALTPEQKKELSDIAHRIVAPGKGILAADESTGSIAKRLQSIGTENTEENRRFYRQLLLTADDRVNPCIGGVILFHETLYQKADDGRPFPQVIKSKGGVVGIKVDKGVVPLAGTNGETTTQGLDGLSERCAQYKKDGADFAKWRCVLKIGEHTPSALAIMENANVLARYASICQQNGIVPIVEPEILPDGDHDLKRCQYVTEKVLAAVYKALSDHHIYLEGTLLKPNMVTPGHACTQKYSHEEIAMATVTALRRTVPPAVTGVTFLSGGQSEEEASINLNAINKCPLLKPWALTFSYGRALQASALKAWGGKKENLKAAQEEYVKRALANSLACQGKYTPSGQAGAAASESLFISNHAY
GAPDH counter: qHTS Assay for Inhibitors of Fructose-1,6-bisphosphate Aldolase from Giardia Lamblia: Coupling assay counterscreen confirmation; shares compounds with Giardia FBPA inh-1; GAPDH coupling enzyme counterscreen, biochemical, qHTS; actives 6% (n = 1,500); Potency, µM (top dose mostly 57.5 µM), usual class: inhibitors; further: nearly all actives have a fitted effect of over 55% in size
Of the large screens only hits and unclear results are named; the others gave an inactive call (follow-up assays come after a bar, where shown); [ ] = dose if it differs, or a comment. An excerpt weighted towards active compounds, which were near 7.5% of everything screened. Unless noted, the call rests on the fitted dose curve; in most records, active means well fitted curve in the direction sought with a large enough effect; inconclusive means small, poorly fitted or top-dose-only effect, or another doubt; inactive means no such curve, though single readings can be large; an effect the other way counts as inactive or inconclusive.

CCCCNC(=O)CN1CCN(c2ccc(NC(=O)c3ccc(OC)cc3)cc2C(=O)O)CC1	none (no result: HCV inhibitor, Giardia FBPA inh-1)
CCn1c(CSc2nnc(-c3cccnc3)n2-c2ccccc2C)nc2cc(C(=O)O)ccc21	Giardia FBPA inh-1 7.9µM (no result: FMDV antiviral, VACV Venus inh, HCMV inh, Vaccinia mCherry) | Giardia growth inactive | Mammal cell tox inactive | Giardia FBPA inh-2 inconclusive | Rabbit aldolase inactive | GAPDH counter inactive
COc1ccc(CNC(=O)CN(C)S(=O)(=O)c2ccc(Br)s2)cc1	none
Cc1ccccc1C(=O)NC(=S)Nc1ncccn1	Giardia FBPA inh-1 4.5µM | Giardia growth inactive | Mammal cell tox inactive | Giardia FBPA inh-2 inactive | Rabbit aldolase inactive | GAPDH counter inactive
COc1ccc(C)cc1Nc1n[n+](-c2ccccc2)c(-c2ccc(NC(C)=O)cc2)s1	Giardia FBPA inh-1 22.4µM | Giardia growth inconclusive | Mammal cell tox inactive | Giardia FBPA inh-2 inactive | Rabbit aldolase inactive | GAPDH counter inactive
CC(=O)Nc1ccc2nc3c(=O)n(C)c(=O)n(C)c3nc2c1	Giardia FBPA inh-1 18µM | Giardia growth inactive | Mammal cell tox inactive | Giardia FBPA inh-2 inconclusive | Rabbit aldolase inconclusive | GAPDH counter 40µM
CCCc1nc2ccccc2c(NC(=O)CN(CC)CC)c1CC	Giardia FBPA inh-1 16µM | Giardia growth inactive[10.4 µM] | Mammal cell tox inactive | Giardia FBPA inh-2 inactive | Rabbit aldolase inactive | GAPDH counter inactive
CC(C)N(C(=O)[C@H]1C[C@H](CC(=O)NCc2cccc(C(F)(F)F)c2)C(=O)N2CCc3c([nH]c4cc(-c5ccco5)ccc34)[C@]12C)C(C)C	FMDV antiviral inconclusive, Vaccinia mCherry inconclusive (no result: Giardia FBPA inh-1)
O=C(CN1CCOCC1)N1CCCc2ccccc21	Giardia FBPA inh-1 12.6µM | Giardia growth inconclusive | Mammal cell tox inactive | Giardia FBPA inh-2 inactive | Rabbit aldolase inactive | GAPDH counter inactive
Cc1ccc(C)c(NC(=O)Cn2cc(S(=O)(=O)Cc3cccc(Cl)c3)c3ccccc32)c1	HCMV inh inconclusive (no result: HCV inhibitor, Giardia FBPA inh-1)
CCN(Cc1nc2ccccc2c(=O)[nH]1)Cc1nc2cc(OC)c(OC)cc2c(=O)[nH]1	Giardia FBPA inh-1 5.6µM (no result: VACV Venus inh, Vaccinia mCherry) | Giardia growth inactive | Mammal cell tox inactive | Giardia FBPA inh-2 inconclusive | Rabbit aldolase inactive | GAPDH counter inactive
Cc1ccccc1CN1CCN(C(=O)c2ccco2)CC1	Giardia FBPA inh-1 25µM | Giardia growth inactive[10.4 µM] | Mammal cell tox inactive | Giardia FBPA inh-2 inactive | Rabbit aldolase inactive | GAPDH counter inactive
O=C(/C=C/c1ccc(Br)cc1)c1ccc(NC(=O)c2ccco2)cc1	HCV inhibitor inconclusive, VACV Venus inh inconclusive, Vaccinia mCherry inconclusive
CCn1c(CSc2n[nH]c(N)n2)nc2cc(C(=O)O)ccc21	Giardia FBPA inh-1 16µM | Giardia growth inactive | Mammal cell tox inactive | Giardia FBPA inh-2 inactive | Rabbit aldolase inactive | GAPDH counter inactive
COc1ccccc1C(=O)OC(C)CN1CCN(C)CC1 (centres undefined)	Giardia FBPA inh-1 31.6µM (no result: VACV Venus inh, Vaccinia mCherry) | Giardia growth inactive[10.4 µM] | Mammal cell tox inactive | Giardia FBPA inh-2 inactive | Rabbit aldolase inactive | GAPDH counter inactive
O=C(NC1CCCc2c1cnn2-c1cc(F)cc(F)c1)c1ccc[n+]([O-])c1 (centres undefined)	none (no result: Giardia FBPA inh-1)
